Data taken from PubChem BioAssay AID1159580 (chemical genetic matrix, 2015).
Hit rate of the full screen: of about 5,500 compounds, about 2,000 (36%) were called active. About 18% were inconclusive and are not listed. This is one part of the list. Unmarked numbers belong to inactive results. No stated cut-off is given here; in the data, active means normalized growth mostly below about 0.91 (no sharp cut-off); inconclusive means no clear call, values can overlap the other calls; inactive means mostly above about 0.92.

Test: chemical genetic growth profiling, strain panel (AID 1159580);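 further: tested at 20 µM; growth read once vehicle control cultures reached saturation at 30 °C; 1 = growth at the plate median or of vehicle wells; lower values mean less growth of the strain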
Conditions: growth OD
[1] = S. cerevisiae deletion strains, locus YAL013W, strain DEP1, hits give low values
[2] = S. cerevisiae deletion strains, locus YDL101C, strain DUN1, hits give low values
[3] = S. cerevisiae deletion strains, locus YDR150W, strain NUM1, hits give low values
[4] = S. cerevisiae deletion strains, locus YGR078C, strain PAC10, hits give low values
[5] = S. cerevisiae deletion strains, locus YHR030C, strain SLT2, hits give low values
[6] = S. cerevisiae deletion strains, locus YJR075W, strain HOC1, hits give low values
[7] = S. cerevisiae deletion strains, locus YMR263W, strain SAP30, hits give low values
[8] = S. cerevisiae deletion strains, locus YNL128W, strain TEP1, hits give low values
[9] = S. cerevisiae deletion strains, locus YNL322C, strain KRE1, hits give low values
[10] = S. cerevisiae deletion strains, locus YPL055C, strain LGE1, hits give low values
[11] = S. cerevisiae deletion strains, locus YPL241C, strain CIN2, hits give low values
[12] = S. cerevisiae deletion strains, locus YAL040C, strain CLN3, hits give low values
[13] = S. cerevisiae deletion strains, locus YCL061C, strain MRC1 (second series), hits give low values
[14] = S. cerevisiae deletion strains, locus YDR363W, strain ESC2, hits give low values
[15] = S. cerevisiae deletion strains, locus YER002W, strain NOP16, hits give low values
[16] = S. cerevisiae deletion strains, locus YGR229C, strain SMI1, hits give low values
[17] = S. cerevisiae deletion strains, locus YNL175C, strain NOP13, hits give low values
[18] = S. cerevisiae deletion strains, locus YNL197C, strain WHI3, hits give low values
[19] = S. cerevisiae deletion strains, locus YNL224C, strain SQS1, hits give low values
[20] = S. cerevisiae deletion strains, locus YOR083W, strain WHI5 (second series), hits give low values

Work on CN(C)/C=C(\C#N)C(=O)Nc1ccc(F)c(Cl)c1 yielded a normalized growth [1] of 0.971, a normalized growth (S. cerevisiae deletion strains, locus YBR229C, strain ROT2, hits give low values) of 1.01 and a normalized growth (S. cerevisiae deletion strains, locus YCL061C, strain MRC1, hits give low values) of 0.978. It also gave a normalized growth [2] of 0.981, a normalized growth [3] of 0.991 and a normalized growth (S. cerevisiae deletion strains, locus YEL061C, strain CIN8, hits give low values) of 1.01. For the same compound, the normalized growth [4] was 0.992, the normalized growth [5] was 0.983 and the normalized growth (S. cerevisiae deletion strains, locus YHR087W, strain rtc3, hits give low values) was 1.01. It also gave a normalized growth (S. cerevisiae deletion strains, locus YJR043C, strain POL32, hits give low values) of 0.97, a normalized growth [6] of 1.01 and a normalized growth (S. cerevisiae deletion strains, locus YKL190W, strain CNB1, hits give low values) of 1.01. It also gave a normalized growth (S. cerevisiae deletion strains, locus YLR039C, strain RIC1, hits give low values) of 1.07, a normalized growth (S. cerevisiae deletion strains, locus YLR058C, strain SHM2 (second series), hits give low values) of 1.01 and a normalized growth (S. cerevisiae deletion strains, locus YLR085C, strain ARP6, hits give low values) of 0.912. The normalized growth (S. cerevisiae deletion strains, locus YLR262C, strain YPT6, hits give low values) was 1.16, the normalized growth (S. cerevisiae deletion strains, locus YML094W, strain GIM5, hits give low values) was 0.988 and the normalized growth (S. cerevisiae deletion strains, locus YMR219W, strain ESC1, hits give low values) was 1.01. It also gave a normalized growth [7] of 1, a normalized growth [8] of 1 and a normalized growth (S. cerevisiae deletion strains, locus YNL153C, strain GIM3, hits give low values) of 0.976. It also gave a normalized growth (S. cerevisiae deletion strains, locus YNL298W, strain CLA4 (second series), hits give low values) of 0.97, a normalized growth [9] of 1.02 and a normalized growth (S. cerevisiae deletion strains, locus YNR030W, strain Alg12, hits give low values) of 1.01. For the same compound, the normalized growth (S. cerevisiae deletion strains, locus YOL006C, strain TOP1, hits give low values) was 0.965, the normalized growth [10] was 0.959 and the normalized growth [11] was 0.977. For the same compound, the normalized growth (S. cerevisiae deletion strains, locus YPR135W, strain CTF4, hits give low values) was 0.991 and the normalized growth (S. cerevisiae strains, strain wild type, hits give low values) was 1.01.

With Cn1c([N+](=O)[O-])cnc1/C=C(\C#N)C(=O)Nc1ccc(F)cc1 the normalized growth (S. cerevisiae deletion strains, locus YAR019C, strain CDC15, hits give low values) was 0.267 (active), the normalized growth (S. cerevisiae deletion strains, locus YBL105C, strain PKC1, hits give low values) was 0.368 (active) and the normalized growth (S. cerevisiae deletion strains, locus YBR135W, strain CKS1, hits give low values) was 0.436 (active). For the same compound, the normalized growth (S. cerevisiae deletion strains, locus YBR136W, strain MEC1, hits give low values) was 0.608 (active), the normalized growth (S. cerevisiae deletion strains, locus YBR160W, strain CDC28, hits give low values) was 0.639 (active) and the normalized growth (S. cerevisiae deletion strains, locus YDL017W, strain CDC7, hits give low values) was 0.541 (active). The normalized growth (S. cerevisiae deletion strains, locus YDL028C, strain MPS1, hits give low values) was 0.874 (active), the normalized growth [2] was 0.852 (active) and the normalized growth (S. cerevisiae deletion strains, locus YDL108W, strain KIN28, hits give low values) was 0.92. The normalized growth (S. cerevisiae deletion strains, locus YDL214C, strain PRR2, hits give low values) was 0.37 (active), the normalized growth (S. cerevisiae deletion strains, locus YDR052C, strain DBF4, hits give low values) was 0.936 and the normalized growth (S. cerevisiae deletion strains, locus YDR226W, strain ADK1, hits give low values) was 0.642 (active). For the same compound, the normalized growth (S. cerevisiae deletion strains, locus YDR477W, strain SNF1, hits give low values) was 0.104 (active), the normalized growth (S. cerevisiae deletion strains, locus YER123W, strain YCK3, hits give low values) was 0.408 (active) and the normalized growth (S. cerevisiae deletion strains, locus YER133W, strain GLC7, hits give low values) was 0.3 (active). The normalized growth (S. cerevisiae deletion strains, locus YFL009W, strain cdc4, hits give low values) was 0.913, the normalized growth (S. cerevisiae deletion strains, locus YFL029C, strain CAK1, hits give low values) was 0.542 (active) and the normalized growth (S. cerevisiae deletion strains, locus YFR019W, strain FAB1, hits give low values) was 0.262 (active). For the same compound, the normalized growth (S. cerevisiae deletion strains, locus YFR028C, strain CDC14, hits give low values) was 0.2 (active), the normalized growth (S. cerevisiae deletion strains, locus YGR040W, strain KSS1, hits give low values) was 0.139 (active) and the normalized growth (S. cerevisiae deletion strains, locus YGR052W, strain FMP48, hits give low values) was 0.305 (active). For the same compound, the normalized growth (S. cerevisiae deletion strains, locus YGR092W, strain DBF2, hits give low values) was 0.118 (active), the normalized growth [5] was 0.234 (active) and the normalized growth (S. cerevisiae deletion strains, locus YHR079C, strain IRE1, hits give low values) was 0.366 (active). For the same compound, the normalized growth (S. cerevisiae deletion strains, locus YHR082C, strain KSP1, hits give low values) was 0.371 (active), the normalized growth (S. cerevisiae deletion strains, locus YHR205W, strain SCH9, hits give low values) was 0.0146 (active) and the normalized growth (S. cerevisiae deletion strains, locus YIL147C, strain SLN1, hits give low values) was 0.741 (active). For the same compound, the normalized growth (S. cerevisiae deletion strains, locus YJL095W, strain BCK1, hits give low values) was 0.149 (active), the normalized growth (S. cerevisiae deletion strains, locus YJL157C, strain FAR1, hits give low values) was 0.346 (active) and the normalized growth (S. cerevisiae deletion strains, locus YJR016C, strain ILV3, hits give low values) was 0.436 (active). The normalized growth (S. cerevisiae deletion strains, locus YJR066W, strain TOR1 (second series), hits give low values) was 0.116 (active), the normalized growth (S. cerevisiae deletion strains, locus YJR066W, strain TOR1, hits give low values) was 0.207 (active) and the normalized growth (S. cerevisiae deletion strains, locus YKL048C, strain ELM1, hits give low values) was 0.168 (active). The normalized growth (S. cerevisiae deletion strains, locus YKL067W, strain YNK1, hits give low values) was 0.43 (active), the normalized growth (S. cerevisiae deletion strains, locus YKL101W, strain HSL1, hits give low values) was 0.157 (active) and the normalized growth (S. cerevisiae deletion strains, locus YKL193C, strain SDS22, hits give low values) was 0.399 (active). For the same compound, the normalized growth (S. cerevisiae deletion strains, locus YKL203C, strain TOR2, hits give low values) was 0.119 (active), the normalized growth (S. cerevisiae deletion strains, locus YLR113W, strain HOG1, hits give low values) was 0.319 (active) and the normalized growth (S. cerevisiae deletion strains, locus YLR133W, strain CKI1, hits give low values) was 0.111 (active). The normalized growth (S. cerevisiae deletion strains, locus YLR403W, strain SFP1, hits give low values) was 0.0176 (active), the normalized growth (S. cerevisiae deletion strains, locus YML070W, strain DAK1, hits give low values) was 0.28 (active) and the normalized growth (S. cerevisiae deletion strains, locus YMR001C, strain CDC5, hits give low values) was 0.438 (active). For the same compound, the normalized growth (S. cerevisiae deletion strains, locus YMR205C, strain PFK2 (second series), hits give low values) was 0.139 (active), the normalized growth (S. cerevisiae deletion strains, locus YMR277W, strain FCP1, hits give low values) was 0.347 (active) and the normalized growth (S. cerevisiae deletion strains, locus YNL006W, strain LST8, hits give low values) was 0.219 (active). For the same compound, the normalized growth (S. cerevisiae deletion strains, locus YNL020C, strain ARK1, hits give low values) was 0.119 (active), the normalized growth (S. cerevisiae deletion strains, locus YNL161W, strain CBK1, hits give low values) was 0.324 (active) and the normalized growth (S. cerevisiae deletion strains, locus YNL183C, strain NPR1, hits give low values) was 0.168 (active). For the same compound, the normalized growth (S. cerevisiae deletion strains, locus YNL207W, strain RIO2, hits give low values) was 0.635 (active), the normalized growth (S. cerevisiae deletion strains, locus YNL222W, strain SSU72, hits give low values) was 0.411 (active) and the normalized growth (S. cerevisiae deletion strains, locus YNL307C, strain MCK1 (second series), hits give low values) was 0.117 (active). For the same compound, the normalized growth (S. cerevisiae deletion strains, locus YOL078W, strain AVO1, hits give low values) was 0.47 (active), the normalized growth (S. cerevisiae deletion strains, locus YOL136C, strain PFK27, hits give low values) was 0.431 (active) and the normalized growth (S. cerevisiae deletion strains, locus YOR061W, strain CKA2, hits give low values) was 0.168 (active). For the same compound, the normalized growth (S. cerevisiae deletion strains, locus YOR119C, strain RIO1, hits give low values) was 0.162 (active), the normalized growth (S. cerevisiae deletion strains, locus YOR231W, strain MKK1, hits give low values) was 0.418 (active) and the normalized growth (S. cerevisiae deletion strains, locus YOR329C, strain SCD5, hits give low values) was 0.372 (active). For the same compound, the normalized growth (S. cerevisiae deletion strains, locus YPL031C, strain PHO85, hits give low values) was 0.104 (active), the normalized growth (S. cerevisiae deletion strains, locus YPL153C, strain RAD53, hits give low values) was 0.112 (active) and the normalized growth (S. cerevisiae deletion strains, locus YPL204W, strain HRR25, hits give low values) was 0.109 (active). The normalized growth (S. cerevisiae deletion strains, locus YPL209C, strain IPL1, hits give low values) was 0.476 (active), the normalized growth (S. cerevisiae deletion strains, locus YPL256C, strain CLN2, hits give low values) was 0.448 (active) and the normalized growth (S. cerevisiae deletion strains, locus YPR025C, strain CCL1, hits give low values) was 0.403 (active). It also gave a normalized growth (S. cerevisiae deletion strains, locus YPR106W, strain ISR1, hits give low values) of 0.968.

In the case of N#C/C(=C\c1ccc(O)c(O)c1)C(=O)Nc1ccccc1, the normalized growth [1] is reported as 0.988, the normalized growth [12] is reported as 1 and the normalized growth [13] is reported as 1.01. It also gave a normalized growth [3] of 0.996, a normalized growth [14] of 1.05 and a normalized growth [15] of 1.01. The normalized growth [4] was 1.05, the normalized growth [16] was 0.966 and the normalized growth [6] was 1.01. The normalized growth (S. cerevisiae deletion strains, locus YMR307W, strain GAS1, hits give low values) was 1, the normalized growth [8] was 1.04 and the normalized growth [17] was 1.03. It also gave a normalized growth [18] of 1, a normalized growth [19] of 1.03 and a normalized growth [9] of 0.989. For the same compound, the normalized growth [20] was 1.02, the normalized growth [10] was 1.01 and the normalized growth [11] was 1.01.

For Nc1nc2[nH]c(=O)cnc2c(=O)[nH]1, the normalized growth [1] was 0.996, the normalized growth [12] was 1.06 and the normalized growth [13] was 0.994. It also gave a normalized growth [14] of 0.985, a normalized growth [15] of 0.949 and a normalized growth [16] of 1.01. The normalized growth [7] was 0.99, the normalized growth [17] was 0.983 and the normalized growth [18] was 0.977. For the same compound, the normalized growth [19] was 0.987, the normalized growth [9] was 1.01 and the normalized growth [20] was 0.988.
